ClpP mod – qHTS Assay for Activators of ClpP. ATP-dependent Clp protease proteolytic subunit (Bacillus subtilis (strain 168)), P80244. purified B. subtilis ClpP, FRET peptide cleavage, 20 min. Potency, µM (series often up to 57.5 µM). 340,000 tested, 1.9% active. AID 651965, 2013; active means well fitted falling curve with a large enough effect; inconclusive means small, poorly fitted or top-dose-only effect; inactive means no such curve, though single readings can be large or run the other way; further: the source files actives as falling curves though it sought activators and does not explain the sign; nearly all actives have a fitted effect of over 65% in size
Target sequence (P80244 whole entry, looked up): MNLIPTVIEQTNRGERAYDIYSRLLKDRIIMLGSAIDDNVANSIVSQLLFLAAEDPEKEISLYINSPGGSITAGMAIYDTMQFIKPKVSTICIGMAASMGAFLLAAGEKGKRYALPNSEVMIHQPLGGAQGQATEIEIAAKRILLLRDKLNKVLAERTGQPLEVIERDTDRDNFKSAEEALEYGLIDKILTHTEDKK
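Purified B. subtilis ClpP, 10 microg/mL final in Tris/HCl pH8 with KCl, BSA, glycerol and Tween-20, cleaved an Abz/nitrotyrosine-quenched decapeptide. Fluorescence (ex 320, em 430) was read at 0 and 20 min at room temperature. Delta was normalized to 5.8 microM ADEP and DMSO/no-enzyme controls.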
Sfp inh – inhibitors of Bacillus subtilis Sfp phosphopantetheinyl transferase | Q9F4F7 | Biochemical Sfp PPTase activity, qHTS | Potency, µM, most hits filed as inhibitors | 310,000 tested, 3.5% active;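 further: the enzyme is Sfp with the accession as filed and its product quenches rhodamine fluorescence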
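Buffer: 50 mM Hepes-Na pH 7.6, 10 mM MgCl2, 0.01% Nonidet P-40, 0.01% BSA. Enzyme 15 nM, pre-exposed to compound 15 min; substrates then added and fluorescence change tracked over 30 min.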
Gal4-VP16 FLuc – inhibits Gal4-VP16 luciferase reporter, ROR gamma counter-screen; Potency, µM (series often up to 53.6 µM), actives largely listed as inhibitors; Drosophila S2 Gal4-VP16 UAS-luciferase, luminescence, 20 h; AID 2546; 310,000 tested, 3.5% active;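 further: Gal4-VP16 expression switched on by copper sulfate through the metallothionein promoter; nearly all actives have a fitted effect of over 50% in size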
RORgamma inh – blocks mouse ROR gamma transcriptional activity; P51450; Drosophila S2 Gal4-RORgamma UAS-luciferase reporter, 20 h; Potency, µM (top dose mostly 53.6 µM), most hits filed as inhibitors; 310,000 tested, 5.4% active; AID 2551; further: nearly all actives have a fitted effect of over 60% in size
Target sequence (P51450 whole entry, looked up, the tested form may be a part): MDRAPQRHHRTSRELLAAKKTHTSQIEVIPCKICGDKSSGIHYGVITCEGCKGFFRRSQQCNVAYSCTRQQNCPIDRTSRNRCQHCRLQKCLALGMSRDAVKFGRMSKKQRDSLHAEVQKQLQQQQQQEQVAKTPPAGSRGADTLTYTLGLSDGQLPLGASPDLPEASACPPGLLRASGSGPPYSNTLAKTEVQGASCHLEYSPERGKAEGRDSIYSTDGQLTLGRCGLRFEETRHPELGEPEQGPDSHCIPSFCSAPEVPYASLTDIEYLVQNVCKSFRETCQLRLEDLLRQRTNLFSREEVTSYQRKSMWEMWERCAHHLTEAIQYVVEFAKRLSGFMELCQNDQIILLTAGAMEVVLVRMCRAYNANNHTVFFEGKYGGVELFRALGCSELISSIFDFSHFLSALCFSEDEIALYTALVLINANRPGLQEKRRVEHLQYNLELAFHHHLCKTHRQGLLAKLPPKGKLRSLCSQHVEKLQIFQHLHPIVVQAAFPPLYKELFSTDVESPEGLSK
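Drosophila Schneider cells stably carrying a metallothionein-driven Gal4 DBD–ROR gamma fusion and a UAS-Photinus luciferase reporter were exposed to compound for 1 hr, then induced with copper sulfate (700 uM final) for 20 hr at ambient temperature before luminescence reading.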
Epigenetic reg – derepresses silenced GFP reporter in murine cells; murine LDR cells, GFP reporter derepression, 30 h; Potency, µM (highest dose often 53.9 µM), most hits filed as activators; 280,000 tested, 0.2% active; AID 1865; further: nearly all actives have a fitted effect of over 60% in size
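Readout is the number of GFP-expressing murine LDR cells, counted by cytometry following washing. Cells were treated with compound for 30 h at 37 C; the stably integrated CMV-GFP locus is normally silent.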
PINK1 modulator – modulators of PINK1 expression. Potency, µM (series often up to 76.6 µM), usual class: activators. 410,000 tested, 0.2% active. AID 624263. PINK1 immunofluorescence, high-content cytometry, 24 h; active means well fitted activation curve with a large enough effect; inconclusive means small, poorly fitted or top-dose-only effect; cell line not stated here; further: nearly all actives have a fitted effect of over 65% in size
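Measures PINK1 amount and localization on or inside mitochondria by immunofluorescence. Stable cells get compounds at 5 concentrations for 24 hours before fixation and staining; CCCP controls included.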
A number is an active result; – = inactive; ? = inconclusive; · = not tested or not shown; ! = a repeat was not active; [ ] = another dose, or the depositor's remark. In the library only some 8.1% were active in any assay of this set; here they are far more common. Unless noted, the call rests on the fitted dose curve; in most records, active means well fitted curve in the direction sought with a large enough effect; inconclusive means small, poorly fitted or top-dose-only effect, or another doubt; inactive means no such curve, though single readings can be large; an effect the other way counts as inactive or inconclusive.

SMILES	ClpP mod	Sfp inh	Gal4-VP16 FLuc	RORgamma inh	Epigenetic reg	PINK1 modulator
CCCCc1nc2sc3c(SCC(=O)NCc4ccco4)ncnc3c2c2c1CCC2	–	44.7µM	–	–	–	–
O=[N+]([O-])c1cccnc1N1CCC(c2cc(-c3cccc(C(F)(F)F)c3)n[nH]2)CC1	–	–	?	13µM	–	–
S=C(c1ccc(Br)cc1)N1CCN(Cc2ccccc2)CC1	–	11µM	–	–	–	–
CC(=O)c1ccc(NC(=O)/C=C/c2ccc(C)o2)cc1	–	·	·	·	–	–
CCN1CCN(C(=S)c2ccc(Br)cc2)CC1	–	14µM	–	–	–	–
CC(=O)Nc1cc(C)nn1-c1nc(C)cc(C)n1	–	–	–	?	–	–
CCOc1nc(C)ccc1-c1noc(-c2ccccn2)n1	–	–	–	–	–	–
CCn1cnc2sc(C(=O)Nc3ccccc3OC)c(C)c2c1=O	–	–	–	–	–	–
CN(C)c1ccc(-c2nnc(SCC(=O)NCc3ccco3)n2C)cc1	–	·	·	·	·	–
CCOc1cc(/C=C2\COc3ccccc3C2=O)cc(Br)c1OCC(=O)N(C)C	·	50.1µM	20µM	?	·	–
Cc1ccc(S(=O)(=O)c2c(N)n(CCCO)c3nc4ccccc4nc23)cc1	–	–	–	–	–	–
Cc1ccc(N2C(=O)N(CC(=O)Nc3ccccc3C(F)(F)F)C(=O)C2C)cc1 (stereo unspecified)	16µM	·	·	·	·	–
O=C(NC(=S)Nc1ccc2oc(-c3cccnc3)nc2c1)c1cccc(Cl)c1	–	–	–	20µM	–	–
CC1CCN(S(=O)(=O)c2ccc(C(=O)Nc3nnc(-c4ccco4)o3)cc2)CC1	–	–	0.5µM	0.35µM	·	–
CCOC(=O)C1CCN(C(=O)C(C)N(c2ccc(Oc3ccccc3)cc2)S(C)(=O)=O)CC1 (stereo unspecified)	–	–	20µM	–	–	–
O=c1[nH]c2c(s1)C(c1ccco1)C1C3CCC(C3)C1S2 (stereo unspecified)	–	45µM	?	–	–	–
CCN(CC)S(=O)(=O)c1ccc2oc(SCC(=O)Nc3cc(C)on3)nc2c1	–	·	·	·	·	–
COc1ccc(/C=C/C(=O)NC(=S)NCc2ccccc2)cc1OC	·	–	?	2.2µM	–	–
Cc1cccc2c1-c1sc(C(=O)N(C)c3cccc(Cl)c3)cc1CO2	?	·	·	·	–	–
CC(C)c1ccc(C2NC(C(=O)O)CS2)cc1 (stereo unspecified)	–	50µM	–	–	–	–
COc1cccc(C(=O)Nc2nc3c(s2)CCCC3)c1	–	·	·	·	–	–
CC(C)(C)c1ccc(Oc2ccc(NC(=O)CCC(=O)OCC(=O)c3ccccc3)cc2)cc1	–	·	·	·	–	–
O=C(C1CC1)N1CCN(c2nc3ccc(F)cc3s2)CC1	–	·	·	·	–	–
Cc1ccc(CNC(=O)CCc2c(C)nn(-c3ccc(N4CCCCC4)nn3)c2C)cc1	–	·	·	·	–	–
COc1ccccc1N(O)C1CC(=O)N(c2ccc(Br)cc2)C1=O (stereo unspecified)	–	–	–	–	–	–
SMILES	ClpP mod	Sfp inh	Gal4-VP16 FLuc	RORgamma inh	Epigenetic reg	PINK1 modulator
COc1ccccc1-n1c(-c2ccccc2)c[n+]2c1CCc1ccccc1-2	–	–	8.91µM	?	–	?
CCn1c(-c2csc3ccccc23)n[nH]c1=S	–	–	6.31µM	6.31µM	–	–
Cc1cccn2c(=O)c3cc(C#N)c(=O)n(-c4nnc(SCc5ccc(F)cc5)s4)c3nc12	–	·	·	·	–	–
Cc1onc(-c2c(F)cccc2Cl)c1C(=O)Nc1cc(S(=O)(=O)N2CCCCC2)ccc1O	–	·	·	·	·	16µM
CCCCNC(=O)c1cnc2sc(N3CCCCC3)nn2c1=O	–	·	·	·	–	–
CCCCCC(=O)c1cc(CC(C(=O)OC)C(=O)OC)cc2cc(OC)c(OC)cc12	·	–	–[10 µM]	–[10 µM]	–[10.1 µM]	·
CCCNC(=O)c1cnc2sc(N3CCCCC3)nn2c1=O	–	·	·	·	–	–
Cc1oc(-c2ccccc2)nc1CS(=O)CC(=O)N1CCc2ccccc2C1 (stereo unspecified)	–	50µM	–	?	–	–
NNC(=O)c1ccc(N2CCc3ccccc32)c([N+](=O)[O-])c1	–	–	–	?	–	–
CC(=O)c1ccc(NC(=S)Nc2cccc(Cl)c2C)cc1	–	–	?	11.2µM	–	–
COc1cccc(Nc2nn3c(=O)c4ccccc4nc3s2)c1	·	·	·	·	·	–
N#Cc1ccc(-c2nc3cc(Cl)ccc3c(=O)n2O)cc1	–	–	?	–	·	–
Cc1ccc(C(=O)Nc2ccc(-n3c(C)nc4ccccc4c3=O)cc2)cc1[N+](=O)[O-]	–	·	·	·	–	–
Cc1cccc(C2N=C(N)Nc3nc4ccccc4n32)c1 (stereo unspecified)	25µM!	–	–	–	–	–
CCc1ccc(NC(=O)c2cc3c([nH]c2=O)CC(C)(C)CC3=O)cc1	–	·	·	·	–	–
COCCCn1c(Cc2csc(Nc3ccc(F)cc3)n2)nnc1SCC(N)=O	–	50.1µM	–	–	–	–
O=C1NC(c2ccccc2)Nc2c1sc(=S)n2-c1ccccc1 (stereo unspecified)	·	31.6µM	–	–	–	–
Cc1ccc(NC(=O)NC(=O)CN2CCC(C(N)=O)CC2)c(C)c1	–	·	·	·	·	–
CCCCC[C@H](O)/C=C/[C@@H]1[C@H](C/C=C\CCCC(=O)O)[C@@H](O)C[C@H]1O	·	–	–	–	–	·
Cc1ccccc1OCc1nnc(SCC(=O)Nc2ccc3c(c2)oc2ccccc23)n1C	14µM	–	?	–	–	13µM
Cc1ccc2onc(CC(=O)N3CCN(c4cccc(Cl)c4)CC3)c2c1	–	·	·	·	–	–
Cc1ccc(-c2csc3nc(SCC(N)=O)n(Cc4ccccc4)c(=O)c23)cc1	–	–	?	11µM	–	–
Cc1cc(C)c2nc(NNC(=O)c3ccc(S(=O)(=O)N4CCCC(C)C4)cc3)sc2c1 (stereo unspecified)	–	–	5µM	0.79µM	–	–
CCN1C(=O)CC(CC(=O)N2CCC(c3nc4ccc(F)cc4[nH]3)CC2)(c2ccccc2C)C1=O (stereo unspecified)	·	·	·	·	·	–
Cc1ccccc1OCC(=O)NNC(=O)c1ccc(-c2ccccc2)cc1	–	–	–[0.365 µM]	?	–	–
C=C(C)CNC(=S)N/N=C/c1ccc(NC(C)=O)cc1	·	–	–	?	–	–
O/N=C(\c1ccc(Cl)cc1Cl)c1ncc(C(F)(F)F)cc1Cl	–	–	25µM	11µM	–	–
COc1ccc(-n2nnnc2SCC(=O)Nc2cc(OC)c([N+](=O)[O-])cc2C)cc1	–	–	10µM	6.3µM	–	–

Compound activity deposited in PubChem by National Center for Advancing Translational Sciences (NCATS).
